This note sets out measurements from ChEMBL document CHEMBL1201862, “PubChem BioAssay data set” (2004).

Out of some 400,000 compounds screened, about 2,100 (0.53%) were called active. Another 14% or so got no clear call; they are omitted. No rule for the calls is given here. This excerpt belongs to a sample that is enriched for actives.

The target in the assay is Ataxin-2 (Homo sapiens) (UniProt Q99700). The assay is described as follows: qHTS for Inhibitors of ATXN expression. The format is functional.
Sequence of Ataxin-2 (Homo sapiens) (Q99700 whole entry): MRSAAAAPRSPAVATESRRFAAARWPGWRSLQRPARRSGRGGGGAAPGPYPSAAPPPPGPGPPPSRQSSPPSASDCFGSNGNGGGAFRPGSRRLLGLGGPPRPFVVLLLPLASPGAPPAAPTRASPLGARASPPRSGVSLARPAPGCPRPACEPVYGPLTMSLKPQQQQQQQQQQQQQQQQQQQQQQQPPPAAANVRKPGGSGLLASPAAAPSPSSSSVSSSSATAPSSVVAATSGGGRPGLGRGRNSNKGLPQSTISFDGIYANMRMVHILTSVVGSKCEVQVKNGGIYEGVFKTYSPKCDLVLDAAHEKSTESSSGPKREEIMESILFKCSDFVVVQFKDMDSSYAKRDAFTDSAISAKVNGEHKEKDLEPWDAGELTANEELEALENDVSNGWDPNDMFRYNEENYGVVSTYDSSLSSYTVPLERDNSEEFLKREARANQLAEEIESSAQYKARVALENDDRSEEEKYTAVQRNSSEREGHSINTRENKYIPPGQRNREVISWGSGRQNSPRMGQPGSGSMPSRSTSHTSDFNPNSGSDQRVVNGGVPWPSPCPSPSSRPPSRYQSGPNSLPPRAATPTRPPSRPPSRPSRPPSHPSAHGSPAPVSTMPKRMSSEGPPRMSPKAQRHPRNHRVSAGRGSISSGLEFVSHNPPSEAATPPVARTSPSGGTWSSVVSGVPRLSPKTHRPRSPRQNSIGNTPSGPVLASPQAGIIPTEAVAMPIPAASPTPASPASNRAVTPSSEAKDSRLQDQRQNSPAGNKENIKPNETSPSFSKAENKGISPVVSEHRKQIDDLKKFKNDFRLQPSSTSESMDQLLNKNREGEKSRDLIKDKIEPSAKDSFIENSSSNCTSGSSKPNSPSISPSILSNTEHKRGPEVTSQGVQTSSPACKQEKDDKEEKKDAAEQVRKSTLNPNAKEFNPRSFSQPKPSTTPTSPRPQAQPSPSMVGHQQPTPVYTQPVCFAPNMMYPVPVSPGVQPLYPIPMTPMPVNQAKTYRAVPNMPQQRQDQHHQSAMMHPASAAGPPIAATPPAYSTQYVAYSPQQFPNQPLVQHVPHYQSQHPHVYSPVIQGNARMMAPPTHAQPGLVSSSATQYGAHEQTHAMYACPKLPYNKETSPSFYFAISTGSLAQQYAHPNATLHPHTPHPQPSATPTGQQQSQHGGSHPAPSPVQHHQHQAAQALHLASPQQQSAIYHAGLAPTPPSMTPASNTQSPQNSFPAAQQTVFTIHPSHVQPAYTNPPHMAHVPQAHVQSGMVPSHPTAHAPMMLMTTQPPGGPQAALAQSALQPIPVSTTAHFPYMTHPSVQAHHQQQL
`CCOC(=O)c1c(N)n(C2CC(C)(C)NC(C)(C)C2)c2nc3ccccc3nc12`: the Potency result is “inactive”.

`Cc1sc2c(c1C)C(O)=C(/C=N/c1ccccn1)S(=O)(=O)N2C`: the Potency entry was “inactive”.

With `CCC1=NN(C(=O)c2ccccc2O)C(O)(c2ccccc2)C1` (centres undefined), the Potency is 25.1 µM (active).

`CCc1ccccc1-n1c(N)c(C(=O)OC)c2nc3ccccc3nc21`: the Potency result was “inactive”.

Consider `Cc1ccc(S(=O)(=O)c2ccc([N+](=O)[O-])cn2)cc1`, for which the Potency is 39.8 µM (active).

As to `O=C(CNC(=S)N(CCCN1CCOCC1)Cc1cccs1)NCc1ccccc1`, the Potency entry is “inactive”.

In the case of `c1ccc(-c2cc(-c3ccc(N4CCOCC4)cc3)nc3ccccc23)cc1`, the Potency result is “inactive”.

In the case of `CC(=O)NC(CC(C)C)C(=O)NC(Cc1ccccc1)C(=O)CCl` (centres undefined), the Potency was 18.9 µM (active).

Consider `COc1cccc(NC(=O)C(=O)NCC2CCCN2S(=O)(=O)c2cccs2)c1` (centres undefined), for which the Potency result is “inactive”.

Consider `CC1=CC(=C(C#N)c2nc3ccccc3s2)C=C(C)N1CC1CCCO1` (centres undefined), for which the Potency entry is “inactive”.

With `CN1CCCC1CCNc1ccc2c(=O)c3ccccc3oc2c1` (centres undefined), the Potency result was “inactive”.

For the molecule `CCOc1ccc(C2C(C(=O)OC)=CN(CCOC)C=C2C(=O)OC)cc1`, the Potency result was “inactive”.

As to `COc1ccc(Cc2n[nH]c(=S)n(N)c2=O)cc1`, the Potency result is “inactive”.

Take `O=C(Nc1ccc(Nc2ccncc2)cc1)c1ccc(Nc2ccnc3ccc([N+](=O)[O-])cc23)cc1[N+](=O)[O-]`: the Potency was 39.8 µM (active).

For the molecule `C/C(=N\NC(=S)NCCc1ccccc1)c1ccc(Cl)cc1Cl`, the Potency entry was “inactive”.

Turning to `C=CCOC(=O)C(=O)/C=C/c1coc2ccccc2c1=O`, the Potency result is “inactive”.

`COc1ccc(C2=NN(c3ccccc3)C(c3cn(CCC(=O)O)nc3-c3ccccc3)C2)cc1` (centres undefined): the Potency entry is “inactive”.

With `COc1ccccc1N1CCN(c2nc(CNC(=O)C3CC34CCCC4)nc3ccccc23)CC1` (centres undefined), the Potency was 35.5 µM (active).

On to `CCOc1cccc(/C=N/NC(=O)c2cc(-c3cccn3C)[nH]n2)c1O`, for which the Potency entry is “inactive”.

`COc1cc(OC)cc(-c2sc3ccc(OC)cc3c2C#CC2(N)CCCCC2)c1`: the Potency was 39.8 µM (active).

As for `COc1ccccc1[C@@H]1C(c2cccc(Cl)c2)=NN(c2ccc(Br)cc2)[C@H]1C(=O)N1CCOC1=O`, the Potency entry is “inactive”.

`COc1ccc(Cn2c(SCC#N)nc3ccc(N4CCOCC4)cc3c2=O)cc1`: the Potency entry was “inactive”.

On to `CCN(CC)C(=O)c1cc2c(=O)n3cccc(C)c3nc2s1`, for which the Potency entry is “inactive”.

On to `COc1ccc(-c2cn3nc4c(nc3n2)CCCC4)cc1`, for which the Potency entry is “inactive”.

Take `CCn1nc([N+](=O)[O-])c(C(C#N)c2nc3cc(C(F)(F)F)ccc3s2)c(Cl)c1=O` (centres undefined): the Potency was 28.2 µM (active).

`CC(C)CN(CC(C)C)C(S)=Nc1ccc(Cl)cc1`: the Potency entry is “inactive”.

Turning to `CCS(=O)(=O)c1ccc(N=Nc2ccc(O)c3ncccc23)c(OC)c1`, the Potency was 25.1 µM (active).

On to `Cc1ccnc2c1ccc1c(C)ccnc12`, for which the Potency is 5.32 µM (active).

As to `O=C(COC(=O)c1ccc2[nH]c3c(c2c1)CCCC3)NC1CCS(=O)(=O)C1` (centres undefined), the Potency result is “inactive”.

For the molecule `Cc1cc2oc3cc(NCCC4CCCN4C)ccc3c(=O)c2cc1C` (centres undefined), the Potency entry is “inactive”.

For `CCN1C(=O)c2cccc3c(S(=O)(=O)N4CCC(C)CC4)ccc1c23`, the Potency entry is “inactive”.

In the case of `Cc1cscc(C)c1=S`, the Potency entry is “inactive”.

For `CCN(CC)c1ccc2c(Cl)cc(=O)oc2c1`, the Potency entry is “inactive”.

With `Cc1c(C(=O)NCc2ccc3c(c2)cc(C)n3C)cccc1[N+](=O)[O-]`, the Potency result is “inactive”.

Regarding `CCCCCn1c(N2CCC(Cc3ccccc3)CC2)nc2c1c(=O)[nH]c(=O)n2C`, the Potency was 28.2 µM (active).

As for `CC(C)(C)c1ccc(C(O)c2nc(-c3ccccc3Cl)c[nH]2)cc1` (centres undefined), the Potency was 39.8 µM (active).

`CCOc1ccc(C(=O)C(CN2CCOCC2)c2ccccc2)cc1` (centres undefined): the Potency is 35.5 µM (active).

Consider `CCOCCCNC(=O)CN1CCN(S(=O)(=O)c2ccc3c(c2)CCC3)CC1`, for which the Potency result is “inactive”.

Regarding `Cc1ccc(C(=O)OCC(=O)Nc2nc(-c3ccccc3)cs2)cc1NC(=O)c1ccco1`, the Potency result was “inactive”.

With `CCOc1ccc(N2C(=O)/C(=C\c3ccc(OC)c(O)c3)S(=O)(=O)C2c2cccc([N+](=O)[O-])c2)cc1` (centres undefined), the Potency entry was “inactive”.

Turning to `CC(C)(C)c1ccc(C2Sc3ccccc3NC3=C2C(=O)c2ccccc23)cc1` (centres undefined), the Potency is 39.8 µM (active).

On to `Cc1ccc(C(=O)O)cc1-c1ccc(/C=C2\SC(=O)N(CC(=O)Nc3ccccc3)C2=O)o1`, for which the Potency entry is “inactive”.

For `O=C(COc1ccc([N+](=O)[O-])cc1)N(C1CCCCC1)C1CCS(=O)(=O)C1` (centres undefined), the Potency result was “inactive”.

`CCOC(=O)c1c(SCC(=O)Nc2nccs2)nc(C)c(C)c1C`: the Potency result is “inactive”.

With `COc1ccc(C(=O)/C=C/c2cn(CC(O)CN(CC(C)C)CC(C)C)c3ccccc23)cc1` (centres undefined), the Potency result is “inactive”.

For the molecule `COc1c2ccccc2nc2ccccc12`, the Potency entry was “inactive”.

Turning to `ClC1(Cl)CC1CSc1nc2ccccc2[nH]1` (centres undefined), the Potency result was “inactive”.

`O=C(CN1C(=O)NC2(CCCC2)C1=O)Oc1ccc2ccc(=O)oc2c1`: the Potency result is “inactive”.

As to `CCN(CC(=O)N(CC(C)C)c1c(N)n(CC(C)C)c(=O)[nH]c1=O)Cc1nc(O)c2ccccc2n1`, the Potency entry was “inactive”.

On to `Cc1cc(NC(=O)CSc2nc(=O)cc(N)n2-c2ccc(C)c(C)c2)no1`, for which the Potency entry was “inactive”.

Regarding `Cn1cc(C(=O)N/N=C/C(Br)=C/c2ccccc2)ccc1=O`, the Potency is 15.8 µM (active).

Take `COc1ccc(-c2sc3cc(OC)ccc3c2-c2ccc(OCCN3CCCCC3)cc2)cc1`: the Potency is 25.1 µM (active).

`O=C(CSc1nnc2ccc(-c3ccccn3)nn12)Nc1cccc(F)c1`: the Potency entry is “inactive”.

Take `Cc1ccc(CNC(=O)CN(c2ccc(C(C)C)cc2)S(=O)(=O)c2c(C)n[nH]c2C)cc1`: the Potency was 35.5 µM (active).

With `FC(F)(F)c1cnc(NNC(=S)Nc2ccccc2)c(Cl)c1`, the Potency entry is “inactive”.

As for `COCCNC(=O)Cc1c(C)c2c(cc(C)c3c(C)coc32)oc1=O`, the Potency entry is “inactive”.

Regarding `COc1ccc(Cn2cc(C(=O)c3ccc(C)c(C)c3)c(=O)c3ccccc32)cc1`, the Potency is 31.6 µM (active).

As for `Cc1cc(/C=C2\C(=N)N3N=C(S(C)(=O)=O)SC3=NC2=O)c(C)n1Cc1ccccc1`, the Potency result is “inactive”.

For `O=c1cc(CN2CCN(S(=O)(=O)c3cccc(Cl)c3)CC2)c2ccc(O)cc2o1`, the Potency entry is “inactive”.

Consider `COc1ccc(Cc2nnc(S)n2NC(=O)Nc2ccc(C)cc2)cc1`, for which the Potency result is “inactive”.

On to `COc1cccc(-c2ccc3c(N)c(C(=O)Nc4cc(F)ccc4F)sc3n2)c1`, for which the Potency entry was “inactive”.

For `O=C1/C(=C/c2ccccc2Cl)SC(=S)N1CCCC(=O)N(CCO)c1ccccc1`, the Potency is 31.6 µM (active).

As to `Cc1nn(C)c(C)c1CCC(=O)N1CCCC(Nc2ccc(C(C)C)cc2)C1` (centres undefined), the Potency was 39.8 µM (active).

`N#Cc1ccc(C(=O)CSc2nnc(O)n2-c2cccnc2)cc1`: the Potency entry is “inactive”.

In the case of `Cc1nc(C)c(C(=O)OCC(=O)Nc2ccccc2)s1`, the Potency result is “inactive”.

Consider `Cc1cc(/C=C2/C(=N)N3C(=NC2=O)SN=C3S(C)(=O)=O)c(C)n1-c1ccccc1`, for which the Potency entry was “inactive”.

Turning to `OC(c1ccccc1)(c1nc(-c2cc(F)cc(F)c2)cs1)C(F)(F)F` (centres undefined), the Potency was 35.5 µM (active).

For the molecule `Cc1ccc2c(N)c(C(=O)c3ccccc3)sc2n1`, the Potency entry is “inactive”.

With `O=C(Nc1cccc(Cl)c1)NC1CC2CCC(C1)N2Cc1ccco1` (centres undefined), the Potency result was “inactive”.

Turning to `O=C(O)CCNc1nc(-c2ccccc2)c2cc(Br)ccc2n1`, the Potency result was “inactive”.

In the case of `Cc1ccc(N2C(=O)c3cccc4c(N5CCN(C)CC5)ccc(c34)C2=O)c2cccnc12`, the Potency entry was “inactive”.

`CCOC(=O)CN1C(=O)S/C(=C\c2ccc3c(c2)OCO3)C1=O`: the Potency entry is “inactive”.

On to `CCn1cc(C2N3CC4(C)CN2CC(C)(C3)C4=O)c2ccccc21` (centres undefined), for which the Potency result was “inactive”.

Regarding `CC(C)Cc1ccc(C(C)/C=C2/CCC(CN3CCCCC3)C2=O)cc1` (centres undefined), the Potency was 35.5 µM (active).

`COc1ccc(CNC(=O)C/C(C)=N/NC(=O)c2ccc([N+](=O)[O-])cc2Cl)cc1`: the Potency entry is “inactive”.

Regarding `CC1=CC(c2ccccc2)n2nc(NC(=O)CCCC(=O)O)nc2N1` (centres undefined), the Potency entry was “inactive”.

`CN1/C(=C\C(=O)c2cccnc2)C(C)(C)c2ccccc21`: the Potency entry is “inactive”.

Consider `S=C(NNC(=S)NC1CC2C=CC1C2)NC1CC2C=CC1C2` (centres undefined), for which the Potency result was “inactive”.

On to `COc1ccccc1C1C=C(c2ccc(Cl)cc2)Nc2nc(N3C(=O)CCC3=O)nn21` (centres undefined), for which the Potency entry is “inactive”.

As for `Cc1ccc(Nc2nc(N)nc(CCl)n2)c(C)c1`, the Potency is 14.1 µM (active).

In the case of `c1ccc(C(c2cccs2)c2c[nH]c3ccccc23)cc1` (centres undefined), the Potency was 39.8 µM (active).

In the case of `COc1ccc(/C=N/N2C(C)CCCC2C)cc1OC` (centres undefined), the Potency result is “inactive”.

On to `COc1ccc(CCNC(=O)c2ccc3c(Cl)c4c(nc3c2)CCCC4)cc1OC`, for which the Potency is 31.6 µM (active).

Regarding `O=C(Nc1ccc(N2CCOCC2)cc1)c1cccc(S(=O)(=O)N2CCCCCC2)c1`, the Potency result is “inactive”.

With `CCOc1ccc2nc(N3CCC(C(=O)N4CCN(c5ncccn5)CC4)CC3)sc2c1`, the Potency entry was “inactive”.

As for `NNC(=O)c1sc(-c2ccccc2)cc1N`, the Potency entry is “inactive”.

On to `Cc1ccc2cc(C#N)c(NCCN=C(S)NCCCN3CCOCC3)nc2c1`, for which the Potency entry was “inactive”.

For the molecule `CCN(CC)c1ccc2c(C)c(-c3ccc(N)cc3)c(=O)oc2c1`, the Potency result was “inactive”.

As for `COc1ccc(-c2oc(NC(=O)CCl)c(C#N)c2-c2ccc(OC)cc2)cc1`, the Potency was 31.6 µM (active).

Consider `Cc1c(CC(=O)N2CCN(C(=O)C3COc4ccccc4O3)CC2)c(=O)oc2cc(O)c(Cl)cc12` (centres undefined), for which the Potency entry was “inactive”.

Take `Cc1csc(SCC(=O)NC(=O)NC(C)(C)C)n1`: the Potency entry was “inactive”.

On to `CCCCN(CCCNC(=O)c1cc(Nc2ccc(OC)c(OC)c2)nc2ccccc12)Cc1ccccc1`, for which the Potency is 22.4 µM (active).

`Cc1ccc(-c2cn3nc(-c4ccccc4)c(-c4ccccc4)nc3n2)cc1`: the Potency result was “inactive”.

Consider `O=C(NCCC1=CCCCC1)C1CCC(CNc2nc(S)nc3ccccc23)CC1` (centres undefined), for which the Potency is 23.8 µM (active).

Regarding `CCOC(=O)c1sc2nc(C)cc(-c3ccccc3)c2c1N`, the Potency result was “inactive”.

Regarding `NC(CCc1ccccc1)c1csc(NC(=O)Nc2cccc(C(F)(F)F)c2)n1` (centres undefined), the Potency is 39.8 µM (active).

On to `Cc1csc2ncc(C(=O)N3CCc4ccccc43)c(=O)n12`, for which the Potency result was “inactive”.

Turning to `COC(=O)C1=C(C)N(Cc2ccccc2)C(NCc2cccc(C(F)(F)F)c2)=N[C@H]1c1cccc(F)c1`, the Potency is 17.8 µM (active).

Take `Cn1c2ccccc2c(=O)c2cc(NCCCN3CCOCC3)ccc21`: the Potency entry is “inactive”.

With `COc1ccc(OC)c(C2CC(=O)N3CN(c4ccccc4F)CSC3=C2C#N)c1` (centres undefined), the Potency entry is “inactive”.

For the molecule `COc1ccccc1N1CCN(c2nc(CNC(=O)c3ccc4c(c3)OCO4)nc3ccccc23)CC1`, the Potency is 28.2 µM (active).

As to `CSc1nc2sc3c(c2c(=O)n1CC(C)C)CC(C)(C)OC3`, the Potency result was “inactive”.

On to `CCOC(=O)N1CCN(c2nc(-c3ccccc3)c3cc(C)ccc3n2)CC1`, for which the Potency result was “inactive”.

With `COc1ccc(C(=O)Nc2cccc(/C=C/c3nc(O)c4ccccc4n3)c2)cc1`, the Potency is 25.1 µM (active).
